PubChem BioAssay AID624481 (The Scripps Research Institute Molecular Screening Center, 2012)
Unmarked numbers belong to inactive results. Activity calls are given as the source filed them. Cut-off read from the data, not from the text of the source: active = inhibition above about 50%; inactive = the rest.

Target: Prolyl endopeptidase-like (Mus musculus) (UniProt Q8C167)
Assay: purified PREPL inhibitors, PREPL inhibitor project, biochemical, gel-based competitive ABPP, fluorescence, HTS hits (AID 624481)
Conditions: at 20 µM, stronger effect = higher value

Prolyl endopeptidase-like (Mus musculus), sequence (Q8C167 whole entry, looked up): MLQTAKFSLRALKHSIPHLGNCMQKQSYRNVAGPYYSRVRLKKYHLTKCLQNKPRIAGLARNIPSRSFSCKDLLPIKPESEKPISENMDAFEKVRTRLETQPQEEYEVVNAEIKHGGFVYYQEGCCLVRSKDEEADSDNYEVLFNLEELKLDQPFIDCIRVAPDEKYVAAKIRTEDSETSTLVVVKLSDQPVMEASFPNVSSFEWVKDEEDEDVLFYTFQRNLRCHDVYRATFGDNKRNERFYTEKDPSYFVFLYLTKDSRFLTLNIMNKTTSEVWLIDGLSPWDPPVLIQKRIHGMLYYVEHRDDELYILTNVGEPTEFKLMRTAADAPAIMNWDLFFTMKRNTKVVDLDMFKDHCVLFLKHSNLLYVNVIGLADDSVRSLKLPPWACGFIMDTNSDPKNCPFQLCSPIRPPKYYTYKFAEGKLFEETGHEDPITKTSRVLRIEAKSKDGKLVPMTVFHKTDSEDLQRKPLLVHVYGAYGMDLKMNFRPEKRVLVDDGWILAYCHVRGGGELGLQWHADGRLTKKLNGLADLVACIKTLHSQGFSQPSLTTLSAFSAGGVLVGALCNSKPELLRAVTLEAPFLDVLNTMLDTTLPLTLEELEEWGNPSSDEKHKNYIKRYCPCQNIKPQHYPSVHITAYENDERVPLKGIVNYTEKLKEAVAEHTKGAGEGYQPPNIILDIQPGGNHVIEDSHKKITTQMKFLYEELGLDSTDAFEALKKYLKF

Compound | inhibition
C=CCn1c(O)c(C(CC)=NCc2ccc3c(c2)OCO3)c(=O)[nH]c1=O | 32%
Brc1ccc(-[n+]2c(-c3ccccc3)cc(-c3ccccc3)cc2-c2ccccc2)cc1 | -32%
CCOc1cccc(=NC2CCCCC2)c2c(C)[nH]c(C)c12 | 13%
NC(N)=NN=Cc1ccc(N(c2ccccc2)c2ccccc2)cc1 | -64%
COc1ccc2[nH]c(C)c(CCNCc3cc(OC)c4c(c3)OCO4)c2c1 | -15%
C=CCn1c(O)c(C(CC)=NCCc2c[nH]c3ccccc23)c(=O)[nH]c1=O | 43%
O=C(c1ccc2c(c1)N(Cc1ccccc1)CCS2)N1CCC2(CC1)OCCO2 | -19%
COc1ccc2[nH]c(C)c(CCNCc3cn(C)c4ccccc34)c2c1 | 16%
O=C(c1ccc2c(c1)N(Cc1ccc(F)cc1)CCS2)N1CCC2(CC1)OCCO2 | -13%
C1=C(c2c[nH]c3ccccc23)CCNC1 | -17%
Cc1ccc(C[n+]2c(-c3ccc(C)cc3)cc(-c3ccc(C)cc3)cc2-c2ccc(C)cc2)cc1 | 1%
Cc1ccc(CN2CCSc3ccc(C(=O)N4CCC5(CC4)OCCO5)cc32)cc1 | -8%
CC(C)Cc1[nH]c(=O)c(C#N)c2c1CCC2 | 57% (active)
Clc1ccc(C[n+]2c(-c3ccccc3)cc(-c3ccccc3)cc2-c2ccccc2)cc1 | -51%
